Results taken from PubChem BioAssay.
Values joined by “and” are separate entries in the source; they are usually repeats but may differ in a detail not shown here. Identical values can stand only once. Some compounds were tested as several samples or in several runs, with calls that do not always agree. Active and inactive are the calls of the source. Unless noted, the rule behind the calls is not given here.

Columns and labels:
[1] = HepG2 liver cancer cell viability effects, profiling panel, resazurin fluorescence, 24 h, PK04 Diversity Set (AID 1172); details: higher = more signal; note: test concentration not given here
[2] = basal S. cerevisiae growth modulation, no modifier, primary screen, OD600, strain BY4716, 24 h, basal condition (AID 1173); details: OD600, 24 h, higher = more signal, called active from +8 up or from −8 down
[3] = MM1S myeloma cell viability, profiling panel, resazurin fluorescence, basal, 24 h, PK04 Diversity Set (AID 1174); details: higher = more signal, called active from +8 up or from −8 down;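 note: MM1S multiple myeloma cell line; test concentration not given here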
[4] = molecular target: Dihydroorotate dehydrogenase (quinone), mitochondrial (Plasmodium falciparum (isolate 3D7)) (UniProt Q08210); test: PfDHODH enzyme inhibitors, primary screen, biochemical, C-terminal His tag, absorbance 600 nm (AID 1175); details: DCIP absorbance 600 nm, higher = more signal, called active from +8 up or from −8 down;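 note: recombinant parasite enzyme with a five histidine tag at its C terminus; test concentration not given here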
Sequence of Dihydroorotate dehydrogenase (quinone), mitochondrial (Plasmodium falciparum (isolate 3D7)) (Q08210 whole entry, looked up): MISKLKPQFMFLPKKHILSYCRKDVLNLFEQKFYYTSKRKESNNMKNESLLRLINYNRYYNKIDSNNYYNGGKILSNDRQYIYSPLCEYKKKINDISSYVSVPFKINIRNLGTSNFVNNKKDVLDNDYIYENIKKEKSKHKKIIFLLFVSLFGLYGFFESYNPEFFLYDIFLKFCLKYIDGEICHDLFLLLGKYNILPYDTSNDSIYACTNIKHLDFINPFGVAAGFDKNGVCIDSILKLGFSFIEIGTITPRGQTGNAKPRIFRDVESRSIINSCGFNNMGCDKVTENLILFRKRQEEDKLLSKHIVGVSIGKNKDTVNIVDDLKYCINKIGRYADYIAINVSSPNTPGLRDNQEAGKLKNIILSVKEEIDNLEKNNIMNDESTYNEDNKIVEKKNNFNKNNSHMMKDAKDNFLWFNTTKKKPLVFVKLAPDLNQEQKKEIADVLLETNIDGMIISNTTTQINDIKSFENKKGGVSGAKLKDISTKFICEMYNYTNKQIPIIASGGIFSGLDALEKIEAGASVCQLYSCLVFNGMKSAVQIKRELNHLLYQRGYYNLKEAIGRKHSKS

[5] = P. aeruginosa biofilm formation inhibitors, primary screen, strain PAO1, LB-PBS medium, absorbance 600 nm (AID 1176); note: test concentration not given here; details: P. aeruginosa PAO1 growth/biofilm, A600, 12 h; higher = more signal
[6] = S. cerevisiae RM11-1a growth modifiers, primary screen, strain RM11-1a, OD600, basal, 24 h (AID 1177); details: OD600, 24 h, higher = more signal, called active from +8 up or from −8 down;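 note: cultures grown under basal conditions with no added stressor; test concentration not given here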
[7] = E. coli acrAB mutant growth effects, primary screen, E. coli filamentation inducers, strain DRC39, OD650, 24 h (AID 1178); details: higher = more signal, called active from +8 up or from −8 down;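 note: growth measured as culture turbidity by optical density at 650 nm; test concentration not given here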
[8] = E. coli acrAB mutant growth effects, primary screen, E. coli filamentation inducers, strain DRC39, OD650, 48 h (AID 1179);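 note: screen aims at cell division blockers that make cells filament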; details: E. coli DRC39 delta-acrAB growth, higher = more signal, called active from +8 up or from −8 down
[9] = RPMI8226 myeloma cell viability, profiling panel, resazurin fluorescence, basal, 24 h, PK04 Diversity Set (AID 1180); details: higher = more signal;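 note: RPMI8826 multiple myeloma cell line at 5000 cells per well; test concentration not given here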
[10] = molecular target: E3 ubiquitin-protein ligase XIAP (Homo sapiens) (UniProt P98170); test: XIAP binders, primary screen, biophysical, small-molecule microarray, fluorescence 635 nm (AID 1181); details: small-molecule microarray binding, higher = more signal;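 note: score merges 667 nm emission and signal to noise over triplicate slides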
Sequence of E3 ubiquitin-protein ligase XIAP (Homo sapiens) (P98170 whole entry, looked up): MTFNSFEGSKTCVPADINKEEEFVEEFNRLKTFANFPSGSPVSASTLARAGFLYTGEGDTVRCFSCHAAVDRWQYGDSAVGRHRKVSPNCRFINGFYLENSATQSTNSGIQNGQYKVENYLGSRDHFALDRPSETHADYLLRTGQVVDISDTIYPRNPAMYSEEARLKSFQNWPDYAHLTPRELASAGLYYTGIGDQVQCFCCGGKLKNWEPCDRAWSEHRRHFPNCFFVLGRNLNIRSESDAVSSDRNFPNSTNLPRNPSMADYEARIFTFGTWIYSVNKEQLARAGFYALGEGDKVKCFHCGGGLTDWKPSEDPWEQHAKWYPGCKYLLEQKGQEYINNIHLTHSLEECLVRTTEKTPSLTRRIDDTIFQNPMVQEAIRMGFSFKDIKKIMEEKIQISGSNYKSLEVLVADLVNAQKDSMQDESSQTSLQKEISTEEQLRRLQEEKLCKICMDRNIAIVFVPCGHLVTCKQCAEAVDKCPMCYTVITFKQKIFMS

| SMILES | z-score [1] | z-score [2] | z-score [3] | composite z-score [4] | z-score [5] | z-score [6] | z-score [7] | z-score [8] | z-score [9] | composite z-score [10] |
| --- | --- | --- | --- | --- | --- | --- | --- | --- | --- | --- |
| C=C[C@@H](OC)[C@H](O)c1ccc(O)c(F)c1 | 0.097 and -0.0575 | -8.11 (active) and -7.12 (inactive) | 0.0746 (inactive) and 0.161 (inactive) | 0.789 (inactive) and -1.04 (inactive) | 0.826 (inactive) and 0.143 (inactive) | 1.17 (inactive) and -1.07 (inactive) | 0.407 (inactive) and 0.707 (inactive) | 0.27 (inactive) and 0.965 (inactive) | -0.0761 and 0.295 | -0.195 and 0.0027 |
| O=C1[C@H]2[C@H]3[C@H](O)[C@H](O)CC(=NOCc4ccccc4)[C@H]3CC[C@H]2C(=O)N1Cc1ccccc1 | 0.447 | -2.68 (inactive) | 1.58 (inactive) | -2.59 (inactive) | 0.106 (inactive) | -2.13 (inactive) | 0.323 (inactive) | -0.777 (inactive) | 0.719 | -0.13 |
| C=C[C@H](C)[C@H](O)c1ccc(O)c2ccccc12 | 0.26 and 0.0956 | -8.01 (active) and -8.42 (active) | -0.709 (inactive) and -0.107 (inactive) | -1.87 (inactive) and -1.49 (inactive) | 1.32 (inactive) and 1.45 (inactive) | -1.6 (inactive) and -2.52 (inactive) | 1.06 (inactive) and 1.82 (inactive) | 1.31 (inactive) and 1.91 (inactive) | -0.54 and 0.1 | -0.0659 and 0.116 |
| CC(CO)N1C(=O)[C@@H]2C3C(=O)OCCC=C[C@H]3OC23C=CCN(Cn2nnc4ccccc42)C(=O)[C@@H]13 (stereo not given in full) | 0.576 and 0.999 | 0.771 (inactive) and 0.283 (inactive) | -0.415 (inactive) and -0.0046 (inactive) | -4.99 (inactive) and -0.478 (inactive) | 0.55 (inactive) and 0.798 (inactive) | 1.07 (inactive) and -0.995 (inactive) | -0.125 (inactive) and 0.0633 (inactive) | -0.214 (inactive) and -0.099 (inactive) | 0.0489 and -0.178 | -0.0448 and -0.21 |
| CC(CO)N1C(=O)[C@@H]2C3C(=O)OCCC=C[C@H]3OC23C=CCN(c2ccc4ccccc4c2)C(=O)[C@@H]13 (stereo not given in full) | -0.406 and 0.0336 | 0.425 (inactive) and -0.0343 (inactive) | -0.832 (inactive) and -0.602 (inactive) | -5.1 (inactive) and -0.281 (inactive) | -0.0837 (inactive) and -0.649 (inactive) | 1.44 (inactive) and -0.636 (inactive) | -0.881 (inactive) and -0.593 (inactive) | -0.987 (inactive) and -0.714 (inactive) | -0.406 and -0.233 | 0.172 and 0.232 |
